The record followed here is PubChem BioAssay.

In assay [1] the target is PEG-3 (UniProt Q6IN02). Kind of assay: inhibition of PEG-3 promoter-driven reporter – cell-based, HeLa, luciferase, CREF/GAPDH counter-screen panel, dose response (AID 624167). As to conditions: CREF/GAPDH counter-screens; HeLa PEG-Prom luciferase reporter, overnight, run 1, dose range 1, at 100 µM (top of the series) unless noted.
In assay [2] the target is PEG-3 (UniProt Q6IN02). The description is as above. As to conditions: CREF/GAPDH counter-screens; HeLa PEG-Prom luciferase reporter, overnight, run 2, dose range 1, at 100 µM (top of the series) unless noted.

Chain of PEG-3 (Q6IN02 whole entry, looked up): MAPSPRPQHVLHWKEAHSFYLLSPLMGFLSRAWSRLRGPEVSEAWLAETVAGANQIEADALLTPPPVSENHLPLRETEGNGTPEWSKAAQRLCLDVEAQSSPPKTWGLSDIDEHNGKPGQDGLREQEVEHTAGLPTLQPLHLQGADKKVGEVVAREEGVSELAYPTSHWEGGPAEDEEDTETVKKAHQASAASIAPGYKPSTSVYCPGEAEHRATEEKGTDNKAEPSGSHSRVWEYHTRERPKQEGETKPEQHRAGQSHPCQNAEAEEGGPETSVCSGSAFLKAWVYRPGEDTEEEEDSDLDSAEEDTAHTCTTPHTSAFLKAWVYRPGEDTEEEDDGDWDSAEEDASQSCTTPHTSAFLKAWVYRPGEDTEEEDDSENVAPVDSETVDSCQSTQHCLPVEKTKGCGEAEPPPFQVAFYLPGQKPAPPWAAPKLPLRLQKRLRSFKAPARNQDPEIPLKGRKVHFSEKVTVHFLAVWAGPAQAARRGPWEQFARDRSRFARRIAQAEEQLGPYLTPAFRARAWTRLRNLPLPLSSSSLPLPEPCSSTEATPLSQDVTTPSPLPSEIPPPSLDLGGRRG

With `CN(CCOc1ccc(Cl)cc1)C(=O)c1cc(-c2ccco2)nc2ccccc12`, the inhibition with PEG-3 [1] turned out to be 99.6%; with PEG-3 [2] it was 96.2%.

In the case of `Cc1nc(N2CCN(c3ccccc3O)CC2)c2c(-c3ccccc3)csc2n1`, the inhibition with PEG-3 [1] turned out to be 94.8%; with PEG-3 [2] it was 94%.

With `Cc1ccc(C(=O)N2CCN(c3ccc([N+](=O)[O-])c(NCc4cccnc4)c3)CC2)cc1`, the inhibition with PEG-3 [1] is 48.8%; in the assay with PEG-3 [2] it was 47.4%.

Turning to `C[C@@]12C(=O)Nc3cc(Cl)ccc3C(=O)N1[C@H]1c3cc(Cl)ccc3OC[C@@H]1[C@@H]2c1ccccc1`, the inhibition is 32.1% with PEG-3 [1] and 36.4% with PEG-3 [2].

In the case of `COc1ccc(C[C@H]2CN3C(=NC[C@@H]3Cc3ccc(O)cc3)N2C[C@H](C)NC(=O)c2ccc(C)c(Br)c2)cc1`, the inhibition in the assay with PEG-3 [1] and in the assay with PEG-3 [2] was 102% throughout.

Take `O=C(C(=O)N(Cc1ccccc1)Cc1ccccc1)c1c(-c2ccccc2)[nH]c2ccccc12`: the inhibition with PEG-3 [1] was 20.8%; in the assay with PEG-3 [2] it was 46.6%.

In the case of `O=C(Nc1ccccc1)c1nc[nH]c1C(=O)NCCCNC(=O)c1[nH]cnc1C(=O)Nc1ccccc1`, the figures for the inhibition with PEG-3 [1] and with PEG-3 [2] were -24.6% and 96.8%, respectively.

`c1ccc(C[C@H]2CNCCN2CCCCC2CCCCC2)cc1`: the figures for the inhibition with PEG-3 [1] and with PEG-3 [2] were 102% and 101%, respectively.

Regarding `COc1cc2c(cc1OC)CN(c1nc(-c3cccnc3)nc3ccccc13)CC2`, the inhibition is 95.5% in the assay with PEG-3 [1] and 99.1% with PEG-3 [2].

As to `C=CCN=C1NN=C(c2cc(C)n(CC=C)c2C)CS1`, the inhibition in the assay with PEG-3 [1] was 93.6%; in the assay with PEG-3 [2], 97.6%.

For the compound `CC(C)c1ccc(NC(=O)Nc2nc(C(C)N)cs2)cc1` (stereo unspecified), the figures for the inhibition in the assay with PEG-3 [1] and in the assay with PEG-3 [2] were 100% and 98.9%, respectively.

With `CN(C)C(=O)c1cccc(-c2cnc3c(NC=O)cc(-c4cccc(C(F)(F)F)c4)cn23)c1`, the inhibition with PEG-3 [1] was 89.1%; with PEG-3 [2], 93.6%.

As for `Oc1c(Cl)cc(Cl)c2cccnc12`, the inhibition with PEG-3 [1] came out at 80.8%; with PEG-3 [2] it was 80.6%.

`O=C(c1ccccc1)N(C(=O)c1ccccc1)c1ncnc2c1C(c1ccccc1)c1c(ccc3ccccc13)O2` (stereo unspecified): the figures for the inhibition in the assay with PEG-3 [1] and with PEG-3 [2] were 52.7% and 28.4%, respectively.

On to `CCCN1CCc2c(sc(NC(=O)c3ccc(S(=O)(=O)N4CCN(C(=O)OCC)CC4)cc3)c2C(N)=O)C1`, for which the inhibition worked out at 78.5% with PEG-3 [1] and 85.4% with PEG-3 [2].

Regarding `CCCN(CCC)CCCNC(=S)Nc1ccc2nc(N3CCCC3)cc(C)c2c1`, the results for the inhibition with PEG-3 [1] and with PEG-3 [2] were 99.6% and 98.1%, respectively.

Take `O=C(Cn1ncc(Cl)c(Cl)c1=O)N1CCN(Cc2ccccc2)CC1`: the results for the inhibition with PEG-3 [1] and with PEG-3 [2] were 95.2% and 98.8%, respectively.

For `CN[C@H]1C[C@H]2c3[nH]c4ccc(-c5cccc(C)c5)cc4c3CCN2C[C@H]1[C@H](C)O`, the inhibition with PEG-3 [1] is 99%; with PEG-3 [2] it was 100%.

Turning to `COc1ccc(-c2cc(-c3ccc(F)cc3)nc(N3CCN(C)CC3)n2)cc1`, the results for the inhibition with PEG-3 [1] and with PEG-3 [2] were 25.8% and 101%, respectively.

For the compound `COc1ccccc1NC(=O)c1cc(-c2cc(OC)c(OC)c(OC)c2)nc2ccccc12`, the inhibition is 47.9% with PEG-3 [1] and 50.1% [run 2, dose range 1, at 50 µM] with PEG-3 [2].

For `COc1cccc(-c2cnc3c(NC=O)cc(-c4cccc(C(=O)N(C)C)c4)cn23)c1`, the inhibition with PEG-3 [1] amounted to 98.8%; with PEG-3 [2], 97.5%.

As to `O=C1NC(Cc2ccc(O)cc2)c2nc3ccc(F)cc3c(=O)n2-c2cc3ccccc3cc21` (stereo unspecified), the inhibition with PEG-3 [1] was 100%; with PEG-3 [2] it was 95.8%.

Regarding `CC1CCCC(C)N1C(=C(Cl)Cl)C(=C1SCCS1)[N+](=O)[O-]` (stereo unspecified), the inhibition with PEG-3 [1] was found to be 50.8%; in the assay with PEG-3 [2], 68.9%.

As to `Cc1cccc(NC(=O)CSc2nc3ccccc3c3nc(CCc4c(C)n[nH]c4C)nn23)c1`, the inhibition with PEG-3 [1] is 97.9%; with PEG-3 [2], 95.8%.

As to `CC(NS(=O)(=O)OCC(Cl)(Cl)Cl)c1ccc(C(C)(C)C)cc1` (stereo unspecified), the inhibition with PEG-3 [1] amounted to 101%; in the assay with PEG-3 [2], 97.9%.

As for `CCc1ccc2c(c1)Sc1ccccc1CC2N1CCN(C)CC1` (stereo unspecified), the inhibition with PEG-3 [1] and with PEG-3 [2] was 102% in each case.

Turning to `OCCNCc1cc(Br)ccc1OCc1ccc(Cl)cc1Cl`, the inhibition with PEG-3 [1] and with PEG-3 [2] was 101% throughout.

Turning to `COc1ccc(-c2sc3ccccc3c2-c2ccc(OCCN3CCCCC3)cc2)cc1`, the inhibition with PEG-3 [1] was determined as 99.5%; with PEG-3 [2], 100%.

In the case of `Cc1cccc(/C=C2/Sc3ccc(C(=O)NCCN4CCCC4)cc3NC2=O)c1`, the inhibition stood at 99.2% in the assay with PEG-3 [1] and 101% with PEG-3 [2].

In the case of `c1ccc(CCCNCCCn2cnc3c(OCc4ccccc4)ncnc32)cc1`, the figures for the inhibition with PEG-3 [1] and in the assay with PEG-3 [2] were 99.5% and 101%, respectively.

Take `CCOC(=O)c1c(NC(C)=O)sc2c(OCC(O)CNC(C)(C)C)c(Br)ccc12` (stereo unspecified): the inhibition in the assay with PEG-3 [1] stood at 102%; in the assay with PEG-3 [2], 93.7%.

For `CN(C)CCc1cc2c(c3c1ccc1ccccc13)OCO2`, the values for the inhibition with PEG-3 [1] and in the assay with PEG-3 [2] were 98.3% and 99.1%, respectively.

As for `O=C(CCN1C(=O)/C(=C/c2ccc(F)cc2)SC1=S)N[C@@H](CO)Cc1ccccc1`, the inhibition was 36.9% with PEG-3 [1] and 72% with PEG-3 [2].

Regarding `Cc1ccccc1NC(=O)C(=Cc1ccc(C(=O)O)cc1)C(=O)Nc1ccccc1C`, the inhibition came to 90.3% with PEG-3 [1] and 101% in the assay with PEG-3 [2].

As for `COc1cc(/C=C/c2ccc3cccc(O)c3n2)ccc1O`, the inhibition with PEG-3 [1] is 92.4%; in the assay with PEG-3 [2], 99.9%.

For the compound `CCCc1ccc(C(=O)O/N=C(\N)c2ccccn2)cc1`, the figures for the inhibition in the assay with PEG-3 [1] and in the assay with PEG-3 [2] were 99.7% and 102%, respectively.

Regarding `N#Cc1cc2c(nc1SC1CC(=O)N(c3ccccc3)C1=O)CCC2` (stereo unspecified), the inhibition with PEG-3 [1] was 33.5%; in the assay with PEG-3 [2], 25.6%.

In the case of `CC(=O)OCCNc1cc(SCc2ccco2)c2nonc2c1[N+](=O)[O-]`, the values for the inhibition in the assay with PEG-3 [1] and in the assay with PEG-3 [2] were 100% and 98.1%, respectively.
